Compound activity as filed in PubChem BioAssay.
KB-V1 cytotox – qHTS assay for MDR1-selective chemotherapeutics: Primary screen using the drug-selected MDR subline cells KB-V1. KB-V1 MDR cells viability, CellTiter-Glo, 72 h. Potency, µM (top dose mostly 46.1 µM), most hits filed as cytotoxic. 3.4% of 400,000 active. AID 1347076, 2019; further: on the % scale 0 is the no-effect control and ±100 the full control effect; nearly all actives have a fitted effect of over 60% in size
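Cells of the MDR subline KB-V1 are plated, dosed with compound at multiple concentrations, and incubated 72 h at 37 degrees C; CellTiter-Glo is then added and luminescence read after 10 min.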
HT1080-NT tox – qHTS for induction of synthetic lethality in tumor cells producing 2HG: qHTS for the HT-1080-NT fibrosarcoma cell line. HT-1080-NT fibrosarcoma viability, CellTiter-Glo ATP luminescence, 48 h. Potency, µM (doses to about 46.1 µM), for the others: at the top dose activity, negative = less viability, most hits filed as cytotoxic. 1.6% of 360,000 active. AID 686970, 2013;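 further: NT is the 2HG producing partner of a matched IDH1 knockdown line; 0% = DMSO-treated cells and -100% = media-only wells without cells; nearly all actives have a fitted effect of over 55% in size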
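Toxicity toward the 2HG-producing NT line was scored as %Activity, normalised to DMSO and no-cell wells, from CellTiter-Glo luminescence after 48 hours' treatment.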
MCF10A rerep – A quantitative high throughput screen for small molecules that induce DNA re-replication in MCF 10a normal breast cells. MCF 10A DNA re-replication, Hoechst nuclear intensity, 48 h. Potency, µM (highest dose often 46.1 µM), for the others: at the highest dose activity, positive = re-replication, most hits filed as activators. 2.9% of 350,000 active; further: % of control where 0% means no effect; nearly all actives have a fitted effect of over 50% in size
KB-3-1 cytotox – qHTS assay for MDR1-selective chemotherapeutics: Primary screen using the parental adenocarcinoma cell KB-3-1 | KB-3-1 viability, CellTiter-Glo ATP luminescence, 72 h | Potency, µM (highest dose often 46.1 µM), usual class: cytotoxic | 1.4% of 400,000 active; further: on the % scale 0 is the no-effect control and ±100 the full control effect; nearly all actives have a fitted effect of over 60% in size
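Cytotoxicity in the drug-sensitive parental line KB-3-1 was scored as loss of CellTiter-Glo luminescence following 72 h incubation with compound. Values come from curve fitting of normalized concentration-response data.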
SW480 rerep – A quantitative high throughput screen for small molecules that induce DNA re-replication in SW480 colon adenocarcinoma cells. AID 624297, 2012. 1.8% of 340,000 active. Potency, µM (top dose mostly 46.1 µM), for the others: top-dose re-replication activation, usual class: activators. SW480 DNA re-replication, Hoechst DNA content imaging, 48 h; further: % of control where 0% means no effect; nearly all actives have a fitted effect of over 55% in size
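DNA re-replication was detected as more nuclei of elevated Hoechst intensity after 48 hr exposure to compound (23 nL pinned per well of 250 cells).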
HT1080 IDH1KD tx – qHTS for induction of synthetic lethality in tumor cells producing 2HG: qHTS for the HT-1080-IDH1KD cell line | HT-1080 IDH1 knockdown viability, ATP luminescence, 48 h | Potency, µM (series often up to 46.1 µM), for inactives: top-dose activity, negative = toxicity, actives largely listed as cytotoxic | 2% of 360,000 active;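 further: 0% = DMSO wells and -100% = cell-free medium wells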
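% activity derives from luminescence (CellTiter-Glo), normalised to DMSO and no-cell wells. HT-1080-IDH1KD cells, 750/well, had 48 h compound exposure at 37 °C.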
Numbers without * were called inactive; [ ] = dose if it differs, or a comment. In the library only some 7.9% were active in any assay of this set; here they are far more common. The call rests on the fitted dose curve; in most records, active means well fitted curve in the direction sought with a large enough effect; inconclusive means small, poorly fitted or top-dose-only effect, or another doubt; inactive means no such curve, though single readings can be large; an effect the other way counts as inactive or inconclusive. Potency means the concentration at half of the fitted maximal effect.

How did Nc1nc(Sc2ccc([N+](=O)[O-])c3nonc23)c2[nH]cnc2n1 do in these assays?
KB-V1 cytotox: inconclusive; HT1080-NT tox: 4.6µM*; MCF10A rerep: inconclusive; KB-3-1 cytotox: 2.1µM*; SW480 rerep: inconclusive; HT1080 IDH1KD tx: 1.8µM*

Results for CCCCCNCC(=O)Nc1cc(C(F)(F)F)ccc1OCCOC ?
KB-V1 cytotox: inactive; HT1080-NT tox: -4%; MCF10A rerep: -5%; KB-3-1 cytotox: inactive; SW480 rerep: 14%; HT1080 IDH1KD tx: -18%

Results for O=C(Nc1ccc(CSc2ccccc2)cc1)c1ccccc1 ?
KB-V1 cytotox: inactive; HT1080-NT tox: 3%; MCF10A rerep: -1%; KB-3-1 cytotox: inactive; SW480 rerep: 1%; HT1080 IDH1KD tx: 11%

What do the screens show for `Cc1ccc2[nH]c3c(=O)n(CC(=O)N4CC(C)CC(C)C4)ncc3c2c1` (stereo not given)?
KB-V1 cytotox: inactive; HT1080-NT tox: 25%; MCF10A rerep: 2%; KB-3-1 cytotox: inactive; SW480 rerep: -10%; HT1080 IDH1KD tx: 20%

What do the screens show for `COc1cccc(N2CCN(CC(=O)c3c(C)[nH]c4ccccc34)CC2)c1`?
KB-V1 cytotox: inconclusive; HT1080-NT tox: inconclusive; MCF10A rerep: 23%; KB-3-1 cytotox: inactive; SW480 rerep: -2%; HT1080 IDH1KD tx: inconclusive

What do the screens show for `Cc1sc2nc(CN3CCOCC3)nc(NCCc3ccccc3)c2c1C`?
KB-V1 cytotox: 8.2µM*; HT1080-NT tox: -10%; MCF10A rerep: 29%; KB-3-1 cytotox: inactive; SW480 rerep: -7%; HT1080 IDH1KD tx: -1%

How did O=C(CC(Sc1ccc(Br)cc1)C(=O)O)c1ccc(F)cc1 (stereo not given) do in these assays?
KB-V1 cytotox: inactive; HT1080-NT tox: -24%; MCF10A rerep: 23µM*; KB-3-1 cytotox: inactive; SW480 rerep: inconclusive; HT1080 IDH1KD tx: -12%

What do the screens show for `COc1cc(/C=N/NC(=S)NC2CC3CCC2C3)ccc1O` (stereo not given)?
KB-V1 cytotox: inactive; HT1080-NT tox: -12%; MCF10A rerep: 9%; KB-3-1 cytotox: inactive; SW480 rerep: -11%; HT1080 IDH1KD tx: -13%

How did CCOc1ccc(C(=O)NCC(=O)Nc2ccncc2)cc1OCC do in these assays?
KB-V1 cytotox: inactive; HT1080-NT tox: 1%; MCF10A rerep: 0%; KB-3-1 cytotox: inactive; SW480 rerep: 20%; HT1080 IDH1KD tx: 0%

How did CCOC(=O)C1CCN(C(=O)CSc2n[nH]c(=O)[nH]c2=O)CC1 do in these assays?
KB-V1 cytotox: inactive; HT1080-NT tox: 5%; MCF10A rerep: 20%; KB-3-1 cytotox: inactive; SW480 rerep: -6%; HT1080 IDH1KD tx: 3%

Results for Cc1ccccc1C1CCCN(C(=O)c2cc(COc3c(F)cccc3F)on2)C1 (stereo not given) ?
KB-V1 cytotox: inactive; HT1080-NT tox: 0%; MCF10A rerep: -4%; KB-3-1 cytotox: inactive; SW480 rerep: 3%; HT1080 IDH1KD tx: -8%

What do the screens show for `CCOc1cc(/C=N/NC(=O)c2cc(-c3cccc(OC)c3)nc3ccccc23)ccc1O`?
KB-V1 cytotox: inconclusive; HT1080-NT tox: -24%; MCF10A rerep: 9%; KB-3-1 cytotox: inconclusive; SW480 rerep: inconclusive; HT1080 IDH1KD tx: inconclusive

What do the screens show for `COc1cc(NC(=O)c2ccccc2[N+](=O)[O-])c(C(=O)O)cc1OC`?
KB-V1 cytotox: inactive; HT1080-NT tox: 7%; MCF10A rerep: 1%; KB-3-1 cytotox: inactive; SW480 rerep: -6%; HT1080 IDH1KD tx: 2%

How did COc1ccc2nc(SCC(=O)Nc3ccc(S(=O)(=O)N4CCCC4)cc3)c(C#N)cc2c1 do in these assays?
KB-V1 cytotox: inactive; HT1080-NT tox: 4%; MCF10A rerep: -4%; KB-3-1 cytotox: inactive; SW480 rerep: 4%; HT1080 IDH1KD tx: inconclusive

How did O=C(Nc1cccc(Cl)c1)c1cc(S(=O)(=O)NCCc2ccc(Cl)cc2)ccc1F do in these assays?
KB-V1 cytotox: inconclusive; HT1080-NT tox: inconclusive; MCF10A rerep: 25%; KB-3-1 cytotox: inactive; SW480 rerep: -25%; HT1080 IDH1KD tx: 29µM*

How did CN1Cc2c(N3CCOCC3)nc3sc(C(=O)c4ccc(Br)cc4)c(N)c3c2CC1(C)C do in these assays?
KB-V1 cytotox: inconclusive; HT1080-NT tox: 23µM*; MCF10A rerep: 18µM*; KB-3-1 cytotox: inconclusive; SW480 rerep: inconclusive; HT1080 IDH1KD tx: 13µM*

How did CC(NC(=O)c1ccc([N+](=O)[O-])o1)C12CC3CC(CC(C3)C1)C2 (stereo not given) do in these assays?
KB-V1 cytotox: inconclusive; HT1080-NT tox: 18µM*; MCF10A rerep: inconclusive; KB-3-1 cytotox: inconclusive; SW480 rerep: inconclusive; HT1080 IDH1KD tx: inconclusive

How did CCCc1[nH]nc2c1C(CCC)C(C#N)=C(N)O2 (stereo not given) do in these assays?
KB-V1 cytotox: inactive; HT1080-NT tox: 11%; MCF10A rerep: 9%; KB-3-1 cytotox: inactive; SW480 rerep: -3%; HT1080 IDH1KD tx: 10%

Results for CN1CCN(CCCC(=O)c2ccc(C3CCCC3)cc2)CC1 ?
KB-V1 cytotox: inactive; HT1080-NT tox: inconclusive; MCF10A rerep: inconclusive; KB-3-1 cytotox: inconclusive; SW480 rerep: inconclusive; HT1080 IDH1KD tx: 33µM*

What do the screens show for `COc1ccc(/C=C(/NC(=O)c2ccccc2)C(=O)NCc2ccco2)cc1`?
KB-V1 cytotox: inconclusive; HT1080-NT tox: -20%; MCF10A rerep: -3%; KB-3-1 cytotox: inconclusive; SW480 rerep: 7%; HT1080 IDH1KD tx: -18%

How did CN(C)c1ccc(S(=O)(=O)N2CCCCC2)cc1NC(=O)CCNC(=O)c1ccc(Cl)cc1 do in these assays?
KB-V1 cytotox: 21µM*; HT1080-NT tox: -1%; MCF10A rerep: 4%; KB-3-1 cytotox: inactive; SW480 rerep: -1%; HT1080 IDH1KD tx: -2%

Results for CCOC(=O)c1cc(CC)sc1NC(=O)c1cc([N+](=O)[O-])ccc1N1CCOCC1 ?
KB-V1 cytotox: inactive; HT1080-NT tox: inconclusive; MCF10A rerep: inconclusive; KB-3-1 cytotox: 1µM*; SW480 rerep: 2.3µM*; HT1080 IDH1KD tx: inconclusive

What do the screens show for `Oc1ccc(N=Nc2ccc3c(c2)OCCO3)c2cccnc12`?
KB-V1 cytotox: inconclusive; HT1080-NT tox: inconclusive; MCF10A rerep: 26%; KB-3-1 cytotox: inconclusive; SW480 rerep: 0%; HT1080 IDH1KD tx: 1.3µM*
